In PubChem BioAssay (NCI):
About 83,000 compounds went through this panel and 20% of them were active in at least one assay; those are over-represented in the sample as a whole.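 48-hour exposure, single concentration, 96-well plates; percent growth endpoint where 0 means no net growth. Active: below 10.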 Activity calls are given as the source filed them.

Tests used:
Experiment in all cases: NCI-60 one-dose screen, 48 h (100 = growth as untreated, 0 = no growth, -100 = all killed)
Conditions in all cases: 10 µM unless noted
HCT-15 colon = system: HCT-15 colon
HT29 colon = system: HT29 colon
SNB-19 CNS = system: SNB-19 CNS
U251 CNS = system: U251 CNS
PC-3 prostate = system: PC-3 prostate
SK-MEL-5 melanoma = system: SK-MEL-5 melanoma
UACC-62 melanoma = system: UACC-62 melanoma
LOX IMVI melanoma = system: LOX IMVI melanoma
SK-MEL-28 melanoma = system: SK-MEL-28 melanoma
SK-MEL-2 melanoma = system: SK-MEL-2 melanoma
EKVX NSCLC = system: EKVX NSCLC
SN12C renal = system: SN12C renal
UO-31 renal = system: UO-31 renal
TK-10 renal = system: TK-10 renal
ACHN renal = system: ACHN renal
CAKI-1 renal = system: CAKI-1 renal
CCRF-CEM leukemia = system: CCRF-CEM leukemia
MOLT-4 leukemia = system: MOLT-4 leukemia
A498 renal = system: A498 renal
SNB-75 CNS = system: SNB-75 CNS

Measured: growth

COc1cc(NC(=O)c2cc(O)c(CC=C(C)C)c(O)c2)cc2c1O[C@]1(C)CC[C@@H](O)C(C)(C)[C@H]1C2
inactive: HCT-15 colon 34.3% | SNB-19 CNS 44.9% | U251 CNS 13.4% | PC-3 prostate 21.5% | LOX IMVI melanoma 12.7% | SK-MEL-28 melanoma 18.8% | SK-MEL-2 melanoma 14.7% | EKVX NSCLC 41% | SN12C renal 65.3% | TK-10 renal 56.4% | ACHN renal 36.2% | CAKI-1 renal 19.6% | CCRF-CEM leukemia 13%
active: HT29 colon 5.24% | SK-MEL-5 melanoma -20.3% | UACC-62 melanoma -13.3% | UO-31 renal -11.9% | MOLT-4 leukemia -8.24%

C=C1C(=O)O[C@H]2[C@H]1CC/C(COC(=O)/C=C\C(=O)NCc1ccc(Cn3c(=O)sn(-c4ccc(C#N)cc4)c3=O)cc1)=C\CC[C@@]1(C)O[C@@H]21
active: HCT-15 colon -33.9% | HT29 colon -13.2% | SNB-19 CNS -65% | U251 CNS -66.4% | PC-3 prostate -62.4% | UACC-62 melanoma -99.4% | LOX IMVI melanoma -86.8% | SK-MEL-28 melanoma -96.2% | SK-MEL-2 melanoma -64.9% | EKVX NSCLC -56.9% | SN12C renal -93.8% | UO-31 renal -100% | TK-10 renal -85.1% | ACHN renal -100% | CAKI-1 renal -69.1% | A498 renal -8.82% | CCRF-CEM leukemia -18.1% | MOLT-4 leukemia -32.3%

COc1cc(-c2ncn(/C=C\c3nnco3)n2)cc(C(F)(F)F)c1
inactive: HCT-15 colon 17.6% | SNB-19 CNS 23.3% | U251 CNS 14.7% | PC-3 prostate 33.6% | UACC-62 melanoma 13.2% | EKVX NSCLC 61.5% | SN12C renal 33.6% | UO-31 renal 18.3% | ACHN renal 27.7% | CAKI-1 renal 26.1% | CCRF-CEM leukemia 13.6%
active: SNB-75 CNS 4.47% | SK-MEL-5 melanoma -11.8% | LOX IMVI melanoma -27.3% | SK-MEL-28 melanoma 6.79% | SK-MEL-2 melanoma -6.5% | A498 renal -33.9% | MOLT-4 leukemia 1.86%

CCOC(=O)c1ccc(-c2ccc3cc(OC)ccc3c2)nc1C
inactive: HCT-15 colon 99.2% | HT29 colon 80.2% | U251 CNS 104% | PC-3 prostate 100% | SK-MEL-5 melanoma 107% | UACC-62 melanoma 85.2% | LOX IMVI melanoma 105% | SK-MEL-28 melanoma 91.5% | SK-MEL-2 melanoma 102% | EKVX NSCLC 99.4% | SN12C renal 101% | UO-31 renal 93.9% | TK-10 renal 84.3% | ACHN renal 96.8% | CAKI-1 renal 114% | A498 renal 99.8% | CCRF-CEM leukemia 95.3% | MOLT-4 leukemia 78%

CC(/C=N/NC(=O)c1cc(-c2ccco2)[nH]n1)=C\c1ccccc1
inactive: HCT-15 colon 93.2% | HT29 colon 113% | SNB-19 CNS 100% | U251 CNS 96.7% | PC-3 prostate 92.1% | SK-MEL-5 melanoma 98.8% | UACC-62 melanoma 94% | LOX IMVI melanoma 97.9% | SK-MEL-28 melanoma 104% | EKVX NSCLC 89.2% | SN12C renal 95% | UO-31 renal 96.8% | ACHN renal 93.1% | CAKI-1 renal 80.8% | A498 renal 110% | CCRF-CEM leukemia 92.3% | MOLT-4 leukemia 96.6%

O=C1CSC(c2ccccc2O)N1c1nnc(Cn2cnnc2)o1 (stereo not given)
inactive: HCT-15 colon 66.2% | HT29 colon 99.1% | SNB-19 CNS 90.4% | U251 CNS 79.7% | PC-3 prostate 79.4% | SK-MEL-5 melanoma 95.1% | UACC-62 melanoma 90.8% | LOX IMVI melanoma 78.5% | SK-MEL-28 melanoma 102% | EKVX NSCLC 81.8% | SN12C renal 79.6% | UO-31 renal 46.7% | TK-10 renal 145% | ACHN renal 89.4% | CAKI-1 renal 71.3% | A498 renal 106% | CCRF-CEM leukemia 23% | MOLT-4 leukemia 61.5%

N#Cc1cnn2c(-c3ccc(Cl)cc3)nc(NC3CC3)nc12
inactive: HCT-15 colon 90.1% | HT29 colon 88.8% | SNB-19 CNS 86.6% | U251 CNS 97.3% | PC-3 prostate 95% | SK-MEL-5 melanoma 95.3% | UACC-62 melanoma 85.6% | LOX IMVI melanoma 99% | SK-MEL-28 melanoma 113% | SK-MEL-2 melanoma 99.8% | EKVX NSCLC 75.9% | SN12C renal 98.9% | UO-31 renal 69.2% | TK-10 renal 94.2% | ACHN renal 96.8% | A498 renal 84.5% | CCRF-CEM leukemia 95.7% | MOLT-4 leukemia 80.1%

CCNCCNc1cc(-c2ccc(F)cc2)c(C#N)c2nc3ccccc3n12
inactive: HCT-15 colon 23.8% | HT29 colon 16.6% | SNB-19 CNS 79.3% | U251 CNS 17.1% | PC-3 prostate 42.1% | UACC-62 melanoma 12.7% | EKVX NSCLC 78.4% | UO-31 renal 39.9% | TK-10 renal 87.5% | CAKI-1 renal 71.2% | CCRF-CEM leukemia 27.1% | MOLT-4 leukemia 61.4%
active: SK-MEL-5 melanoma -62.9% | LOX IMVI melanoma -77.4% | SK-MEL-28 melanoma -91% | ACHN renal 9.08% | A498 renal -9.7%

COc1cc2oc(-c3cccc(C(=O)Nc4ccc(C)cc4)c3)cc(=O)c2c(OC)c1OC
active: SK-MEL-5 melanoma -60.3% | UACC-62 melanoma -33.8% | LOX IMVI melanoma -7.81% | SK-MEL-28 melanoma 7.12% | CAKI-1 renal 2.16% | A498 renal 6.03%
inactive: HCT-15 colon 17.6% | HT29 colon 11.2% | SNB-19 CNS 67.9% | U251 CNS 42.1% | PC-3 prostate 45% | SK-MEL-2 melanoma 42.3% | SN12C renal 31.6% | UO-31 renal 44.3% | TK-10 renal 53.3% | ACHN renal 34.2% | CCRF-CEM leukemia 34.7% | MOLT-4 leukemia 54.7%

CCN(CC)CCOc1ccc(/C(=C(\C)c2ccc(OC)c(F)c2)c2ccc(Cl)cc2)cc1
active: HCT-15 colon 7.79% | LOX IMVI melanoma 1.85%
inactive: HT29 colon 14.9% | SNB-19 CNS 91.8% | U251 CNS 66.8% | PC-3 prostate 64.8% | UACC-62 melanoma 60.1% | SK-MEL-28 melanoma 68% | SK-MEL-2 melanoma 95.9% | EKVX NSCLC 96.5% | SN12C renal 83.5% | UO-31 renal 75.6% | ACHN renal 89.8% | CAKI-1 renal 67.2% | A498 renal 102% | CCRF-CEM leukemia 60.2% | MOLT-4 leukemia 70.8%

Nc1ccc2c(S(=O)(=O)O)ccc(S(=O)(=O)O)c2c1
inactive: HCT-15 colon 105% | HT29 colon 105% | SNB-19 CNS 93.5% | U251 CNS 99.5% | PC-3 prostate 91.9% | SK-MEL-5 melanoma 93.5% | UACC-62 melanoma 90.5% | LOX IMVI melanoma 98.1% | SK-MEL-28 melanoma 116% | SK-MEL-2 melanoma 103% | EKVX NSCLC 103% | SN12C renal 95.3% | UO-31 renal 81.6% | TK-10 renal 108% | ACHN renal 96.4% | CAKI-1 renal 95.6% | CCRF-CEM leukemia 56.5% | MOLT-4 leukemia 80.3%

CCCCCCCCc1cc[n+](CC(=O)c2ccc(Br)cc2)cc1
active: HT29 colon -88.9% | U251 CNS -85.2% | SK-MEL-5 melanoma -93.5% | UACC-62 melanoma -32.9% | LOX IMVI melanoma -84.8% | SK-MEL-2 melanoma 0.325% | SN12C renal 8.54% | TK-10 renal -67.5% | ACHN renal 9.78% | CCRF-CEM leukemia 0.476%
inactive: SNB-75 CNS 50.5% | SNB-19 CNS 35.3% | PC-3 prostate 10.2% | SK-MEL-28 melanoma 32.9% | EKVX NSCLC 35.7% | UO-31 renal 38.2% | CAKI-1 renal 41.4% | A498 renal 88.8%

Cc1cc(=O)c2cc3nc(-c4cccnc4)oc3c(Br)c2o1
inactive: HCT-15 colon 106% | HT29 colon 103% | SNB-19 CNS 131% | U251 CNS 97.8% | PC-3 prostate 99.6% | SK-MEL-5 melanoma 105% | UACC-62 melanoma 104% | LOX IMVI melanoma 98% | SK-MEL-28 melanoma 119% | SK-MEL-2 melanoma 131% | EKVX NSCLC 98.9% | SN12C renal 110% | UO-31 renal 106% | TK-10 renal 153% | ACHN renal 110% | CCRF-CEM leukemia 94.1% | MOLT-4 leukemia 89.7%

Cc1cc(C(c2ccccc2)c2ccccc2)ccc1NS(=O)(=O)c1ccccc1
inactive: HCT-15 colon 96.3% | HT29 colon 89.3% | SNB-19 CNS 101% | U251 CNS 94.6% | PC-3 prostate 83.6% | SK-MEL-5 melanoma 94.8% | UACC-62 melanoma 85.2% | LOX IMVI melanoma 87.7% | SK-MEL-28 melanoma 112% | SK-MEL-2 melanoma 104% | EKVX NSCLC 83.5% | SN12C renal 95.3% | UO-31 renal 82.3% | TK-10 renal 123% | ACHN renal 106% | CAKI-1 renal 89.3% | A498 renal 102% | CCRF-CEM leukemia 82.4% | MOLT-4 leukemia 59.7%

CCNCCNc1cc(-c2cccc(C(F)(F)F)c2)c(C#N)c2nc3ccccc3n12
active: HCT-15 colon -91.4% | HT29 colon -82.5% | SNB-19 CNS -20.3% | U251 CNS -88.7% | PC-3 prostate -59% | SK-MEL-5 melanoma -96.1% | UACC-62 melanoma -68.6% | LOX IMVI melanoma -85.7% | SK-MEL-28 melanoma -81.9% | EKVX NSCLC -89.5% | SN12C renal -47% | UO-31 renal -81.8% | TK-10 renal -92.9% | ACHN renal -100% | CAKI-1 renal -70.8% | CCRF-CEM leukemia -12.3% | MOLT-4 leukemia -33.2%
inactive: A498 renal 81.4%

CCCCOc1ccc(NC(=O)n2nc(N=NN(C)C)c3ccc(Cl)cc32)cc1
inactive: HCT-15 colon 105% | HT29 colon 98.1% | SNB-19 CNS 106% | U251 CNS 118% | PC-3 prostate 88.5% | SK-MEL-5 melanoma 107% | UACC-62 melanoma 86.4% | SK-MEL-28 melanoma 106% | SK-MEL-2 melanoma 97.6% | SN12C renal 93.5% | UO-31 renal 65.7% | TK-10 renal 126% | ACHN renal 93.8% | CAKI-1 renal 90.7% | CCRF-CEM leukemia 88.9%

Fc1ccc(Nc2nc3nonc3nc2Nc2ccc(F)cc2)cc1
active: HCT-15 colon 6.25% | HT29 colon 2.83% | U251 CNS -6.58% | PC-3 prostate 1.43% | SK-MEL-5 melanoma -46.4% | UACC-62 melanoma 3.98% | LOX IMVI melanoma 2.74% | SK-MEL-28 melanoma 4.39% | SK-MEL-2 melanoma -26.2% | UO-31 renal -6.75% | TK-10 renal -4.95% | ACHN renal -15.9% | CAKI-1 renal -8.48% | A498 renal -41.1% | MOLT-4 leukemia -8.01%
inactive: SNB-19 CNS 23% | SN12C renal 12% | CCRF-CEM leukemia 17.1%
